# Assay results taken from the supplement of paper PMC13380429.
# A number with no mark means an inactive call.
# Test system: Vero E6 infected with SARS-CoV-2
# Test: inhibition of SARS-CoV-2 cytopathic effect; higher = more antiviral protection, active = above 15
# Details: 10000 nM; 48 h
row,SMILES,inhibition of SARS-CoV-2 cytopathic effect
1,CN1C2C=C(c3sccc3Br)CC1CC2 (stereo not given),3.11%
2,O=C(Cc1ccc(Cl)c(Cl)c1)N1CCCC[C@@H]1CN1CCCC1,-4.8%
3,CCOC(=O)N1CCC(=C2c3ccc(Cl)cc3CCc3cccnc32)CC1 [loratadine],-4.61%
4,NS(=O)(=O)c1ccc(-n2nc(C(F)(F)F)cc2-c2ccc(Cl)cc2)cc1,-0.38%
5,CC(C)OC(=O)C(C)(C)Oc1ccc(C(=O)c2ccc(Cl)cc2)cc1 [fenofibrate],0.82%
6,COC(=O)C1=C(C)NC(C)=C([N+](=O)[O-])[C@@H]1c1ccccc1C(F)(F)F (racemic),4.88%
7,Nc1cc(Cl)c(N=C2NCCN2)c(Cl)c1 [apraclonidine],-0.76%
8,N[C@@H](Cc1cc(-c2ccc(Cl)cc2Cl)cc(CP(=O)(O)O)c1O)C(=O)O,2.27%
9,COc1cc(N)c(Cl)cc1C(=O)OCCN1CCCCC1,2.59%
10,O=C1C=C2C=C[C@@H]3C[C@@]2(O1)[C@H]1CCCCN31 [securinine],18.4% (active)
11,CN1CCN(CCCN2c3ccccc3Sc3ccc(Cl)cc32)CC1 [prochlorperazine],14.6%
12,Nc1cccc2c(=O)[nH][nH]c(=O)c12 [monosodium-alpha-luminol],2.06%
13,Cc1c(O)c(=O)n(-c2ccccc2)n1C [4-hydroxy-phenazone],-2.04%
14,CCn1cc(-c2cccc(C(F)(F)F)c2)c2sc(C(=N)NC3CCS(=O)(=O)CC3)cc2c1=O,-7.19%
15,CC(C)(C)NCC(O)c1ccc(O)c(CO)c1 (stereo not given) [albuterol],-3.93%
16,C[C@H]1CC[C@H](n2c3cnccc3c3cnc(Nc4ccc5c(n4)CCN(C(=O)CO)C5)nc32)CC1,-5.03%
17,CC[C@H](C)C(=O)O[C@H]1C[C@@H](C)C=C2C=C[C@H](C)[C@H](CC[C@@H]3C[C@@H](O)CC(=O)O3)[C@H]21 [lovastatin],0.82%
18,O=C(OCC(COC(=O)c1cccnc1)(COC(=O)c1cccnc1)COC(=O)c1cccnc1)c1cccnc1 [niceritrol],6.17%
19,CN(C)CCC=C1c2ccccc2CCc2ccccc21 [amitriptyline],-2.45%
20,COc1cccc(OC)c1C(=O)N[C@@H]1C(=O)N2[C@@H]1SC(C)(C)[C@@H]2C(=O)O [methicillin],1.21%

row,SMILES,inhibition of SARS-CoV-2 cytopathic effect
1,OC[C@H]1O[C@H](O[C@H]2O[C@H](CO)[C@@H](O)[C@H](O)[C@H]2O)[C@H](O)[C@@H](O)[C@@H]1O [cabaletta],0.76%
2,CC/C(=C(/c1ccc(/C=C/C(=O)O)cc1)c1ccc2[nH]ncc2c1)c1ccc(F)cc1Cl,-0.85%
3,O=C(NC1CCN(CCCCC2(C(=O)NCC(F)(F)F)c3ccccc3-c3ccccc32)CC1)c1ccccc1-c1ccc(C(F)(F)F)cc1 [lomitapide],20.9% (active)
4,COC(=O)N1CC[C@@H]2[C@H]1CCC[C@@]2(O)C#Cc1cccc(C)c1 [mavoglurant],-0.19%
5,Cc1ccc(C(=O)Nc2cccc(C(F)(F)F)c2)cc1Nc1nc(-c2cccnc2)nc2c1cnn2C,28.1% (active)
6,CCCCOC(=O)c1cc2c(cn1)[nH]c1ccccc12 [beta-CCB],-5.4%
7,Cc1c(F)cc(C(=O)NC2CC2)cc1-c1ccc(C(=O)NCC(C)(C)C)cn1 [losmapimod],-5.03%
8,C[C@@H](CN)CC(=O)O [3-methyl-GABA],-0.34%
9,CC1=CC(=C(c2ccc(N)cc2)c2ccc(N)cc2)C=CC1=N [basic-fuchsin],-17.1%
10,C=C1CCN([C@H](C)[C@](O)(Cn2cncn2)c2ccc(F)cc2F)CC1 [efinaconazole],2.84%
11,CCN(Cc1ccc(Cl)nc1)/C(=C/[N+](=O)[O-])NC [nitenpyram],1.08%
12,O=c1[nH]c2ccccc2n1CCCN1CCN(C(c2ccccc2)c2ccccc2)CC1 [oxatomide],-7.26%
13,CCc1ccccc1OC[C@@H](O)CN[C@H]1CCCc2ccccc21,-4.25%
14,CCCC(=O)Nc1ncnc2c1ncn2[C@@H]1O[C@@H]2COP(=O)(O)O[C@H]2[C@H]1OC(=O)CCC [bucladesine],1.04%
15,Sc1ncnc2nc[nH]c12 [mercaptopurine],0.56%
16,CC(C)(C)NCC(O)c1cc(O)cc(O)c1 (stereo not given),-0.76%
17,Cc1cc(OCC(=O)O)cc(C)c1Cc1ccc(O)c(C(C)C)c1 [sobetirome],-2.77%
18,O=C(Nc1ccccc1F)N[C@H]1N=C(c2ccccc2)c2ccccc2NC1=O,-0.49%
19,C[C@H](Cc1cc2c(c(C(N)=O)c1)N(CCCO)CC2)NCCOc1ccccc1OCC(F)(F)F [silodosin],3.11%
20,Cn1cc(-c2ccc3nnc(C(F)(F)c4ccc5ncccc5c4)n3n2)cn1,6.76%
